# Experimental data taken from publication PMC7862700, “An all-to-all approach to the identification of sequence-specific readers for epigenetic DNA modifications on cytosine”.
# Tests used:
# Experiment in all cases: DAPPL (digital affinity profiling via proximity ligation, sequencing); 10 mM Tris-HCl pH 7.5, 50 mM NaCl, 1 mM DTT, 4% glycerol, room temperature, 30 min; GST-TFs on glutathione beads, 16-mer random dsDNA library, 0.1% formaldehyde crosslink after washing; high values mean tight binding
# [1] = target: T1, FLI1 (Homo sapiens, UniProt Q01543 1-452); conditions: protein: recombinant; tags: N-terminal GST; dsDNA, one strand shown
# T1 sequence: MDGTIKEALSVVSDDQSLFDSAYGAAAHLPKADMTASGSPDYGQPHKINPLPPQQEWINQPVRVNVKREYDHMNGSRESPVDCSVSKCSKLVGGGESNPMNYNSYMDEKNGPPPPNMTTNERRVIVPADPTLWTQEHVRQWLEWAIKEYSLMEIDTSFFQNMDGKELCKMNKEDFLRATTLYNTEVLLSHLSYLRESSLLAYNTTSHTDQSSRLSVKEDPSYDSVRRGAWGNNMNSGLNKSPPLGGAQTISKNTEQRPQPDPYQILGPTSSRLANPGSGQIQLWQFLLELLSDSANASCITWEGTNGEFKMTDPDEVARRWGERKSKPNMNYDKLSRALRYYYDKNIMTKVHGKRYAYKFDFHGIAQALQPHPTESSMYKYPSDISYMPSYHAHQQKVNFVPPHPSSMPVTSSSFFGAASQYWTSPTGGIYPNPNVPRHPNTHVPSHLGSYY
# In short: (§1)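 Binding signal is given per hexamer as its read frequency for a factor divided by its frequency in the tag-only sample. GST-fused human transcription factors were expressed in yeast, captured on glutathione beads, barcoded with DNA and pooled with that sample, then incubated with 200 nmole of a 16-mer random double-stranded DNA library in Tris/NaCl/DTT/glycerol buffer for 30 min at room temperature. The pools were then washed, crosslinked, proximity-ligated, amplified by PCR and sequenced on an Illumina NextSeq500.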
# [2] = target: T2, ELK1 (Homo sapiens, UniProt P19419 1-428); conditions: protein: recombinant; tags: N-terminal GST; dsDNA, one strand shown
# T2 sequence: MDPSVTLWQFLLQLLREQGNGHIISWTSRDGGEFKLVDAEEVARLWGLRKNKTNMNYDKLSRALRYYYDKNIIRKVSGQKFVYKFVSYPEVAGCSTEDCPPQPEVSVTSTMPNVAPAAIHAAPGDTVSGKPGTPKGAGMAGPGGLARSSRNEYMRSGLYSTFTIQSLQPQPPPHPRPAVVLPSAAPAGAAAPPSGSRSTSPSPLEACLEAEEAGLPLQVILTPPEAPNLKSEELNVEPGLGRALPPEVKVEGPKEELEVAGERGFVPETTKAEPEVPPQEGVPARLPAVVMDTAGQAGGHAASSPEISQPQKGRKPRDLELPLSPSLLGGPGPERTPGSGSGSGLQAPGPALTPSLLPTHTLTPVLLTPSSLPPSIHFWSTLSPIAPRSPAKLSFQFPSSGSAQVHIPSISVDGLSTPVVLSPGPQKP
# In short: as §1
# [3] = target: T3, GABPA (Homo sapiens, UniProt Q06546 1-454); conditions: protein: recombinant; tags: N-terminal GST; dsDNA, one strand shown
# T3 sequence: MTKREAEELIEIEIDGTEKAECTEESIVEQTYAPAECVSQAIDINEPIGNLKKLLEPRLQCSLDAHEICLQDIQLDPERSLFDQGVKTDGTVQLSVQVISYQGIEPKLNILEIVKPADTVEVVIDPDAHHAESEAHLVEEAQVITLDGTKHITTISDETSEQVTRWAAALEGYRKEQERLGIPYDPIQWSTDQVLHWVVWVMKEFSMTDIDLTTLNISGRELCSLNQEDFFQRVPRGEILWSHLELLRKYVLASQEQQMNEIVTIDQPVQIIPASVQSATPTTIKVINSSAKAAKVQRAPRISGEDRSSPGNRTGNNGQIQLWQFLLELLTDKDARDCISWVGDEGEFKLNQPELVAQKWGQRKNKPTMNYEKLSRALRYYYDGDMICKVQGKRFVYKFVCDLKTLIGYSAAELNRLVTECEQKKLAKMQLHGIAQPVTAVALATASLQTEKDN
# In short: as §1
# [4] = target: T4, ERG (Homo sapiens, UniProt P11308 1-479); conditions: protein: recombinant; tags: N-terminal GST; dsDNA, one strand shown
# T4 sequence: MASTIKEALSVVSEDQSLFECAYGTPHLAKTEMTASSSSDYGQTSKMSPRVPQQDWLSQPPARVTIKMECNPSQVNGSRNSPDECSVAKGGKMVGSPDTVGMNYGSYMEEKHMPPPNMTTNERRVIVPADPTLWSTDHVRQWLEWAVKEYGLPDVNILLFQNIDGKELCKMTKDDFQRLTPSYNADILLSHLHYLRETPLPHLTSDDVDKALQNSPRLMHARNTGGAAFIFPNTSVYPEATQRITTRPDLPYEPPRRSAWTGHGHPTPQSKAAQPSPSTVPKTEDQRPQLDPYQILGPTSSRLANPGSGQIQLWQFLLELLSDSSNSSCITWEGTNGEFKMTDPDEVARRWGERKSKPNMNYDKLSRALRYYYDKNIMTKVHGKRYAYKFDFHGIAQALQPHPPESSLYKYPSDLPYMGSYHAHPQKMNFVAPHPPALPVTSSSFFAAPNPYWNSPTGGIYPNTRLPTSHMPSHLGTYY
# In short: as §1
# [5] = target: ELF1 (Homo sapiens, UniProt P32519 1-619); conditions: protein: recombinant; tags: N-terminal GST; dsDNA, one strand shown
# In short: as §1
# [6] = target: T5, EHF (Homo sapiens, UniProt Q9NZC4 1-300); conditions: protein: recombinant; tags: N-terminal GST; dsDNA, one strand shown
# T5 sequence: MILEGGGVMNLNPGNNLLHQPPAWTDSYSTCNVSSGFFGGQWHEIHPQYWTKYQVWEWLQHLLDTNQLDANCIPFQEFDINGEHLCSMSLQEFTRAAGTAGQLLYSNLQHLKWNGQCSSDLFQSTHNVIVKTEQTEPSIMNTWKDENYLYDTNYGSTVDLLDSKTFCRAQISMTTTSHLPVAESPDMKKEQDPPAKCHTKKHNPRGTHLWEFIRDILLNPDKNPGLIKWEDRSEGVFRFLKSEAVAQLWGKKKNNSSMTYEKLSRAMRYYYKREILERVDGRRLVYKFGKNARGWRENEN
# In short: as §1
# [7] = target: SPI1 (Homo sapiens, UniProt P17947 1-270); conditions: protein: recombinant; tags: N-terminal GST; dsDNA, one strand shown
# In short: as §1
# [8] = target: SPIB (Homo sapiens, UniProt Q01892 1-262); conditions: protein: recombinant; tags: N-terminal GST; dsDNA, one strand shown
# In short: as §1
# [9] = target: T6, ELK3 (Homo sapiens, UniProt P41970 1-407); conditions: protein: recombinant; tags: N-terminal GST; dsDNA, one strand shown
# T6 sequence: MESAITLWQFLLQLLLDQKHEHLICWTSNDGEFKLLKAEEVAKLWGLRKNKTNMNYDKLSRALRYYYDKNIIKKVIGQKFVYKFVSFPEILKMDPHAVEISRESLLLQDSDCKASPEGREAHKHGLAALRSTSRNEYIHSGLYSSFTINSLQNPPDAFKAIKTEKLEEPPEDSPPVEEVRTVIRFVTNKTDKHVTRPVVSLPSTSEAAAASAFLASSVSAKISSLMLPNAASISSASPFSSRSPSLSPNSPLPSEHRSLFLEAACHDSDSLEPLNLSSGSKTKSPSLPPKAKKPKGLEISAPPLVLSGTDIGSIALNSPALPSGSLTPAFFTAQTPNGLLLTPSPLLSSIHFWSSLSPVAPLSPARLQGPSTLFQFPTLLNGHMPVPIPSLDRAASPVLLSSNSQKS
# In short: as §1
# [10] = target: T7, FEV (Homo sapiens, UniProt Q99581 1-238); conditions: protein: recombinant; tags: N-terminal GST; dsDNA, one strand shown
# T7 sequence: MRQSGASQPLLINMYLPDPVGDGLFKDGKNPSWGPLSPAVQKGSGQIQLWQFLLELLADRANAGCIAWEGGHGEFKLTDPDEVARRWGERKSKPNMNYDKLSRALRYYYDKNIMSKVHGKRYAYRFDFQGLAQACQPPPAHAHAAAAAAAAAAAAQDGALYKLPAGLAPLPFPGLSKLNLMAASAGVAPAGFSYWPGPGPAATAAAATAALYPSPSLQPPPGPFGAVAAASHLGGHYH
# In short: as §1
# [11] = target: ETV5 (Homo sapiens, UniProt P41161 1-510); conditions: protein: recombinant; tags: N-terminal GST; dsDNA, one strand shown
# In short: as §1
# [12] = target: HSF1 (Homo sapiens, UniProt Q00613 1-529); conditions: protein: recombinant; tags: N-terminal GST; chain copies: 3; dsDNA, one strand shown
# In short: as §1
# [13] = target: T8, SPIC (Homo sapiens, UniProt Q8N5J4 1-248); conditions: protein: recombinant; tags: N-terminal GST; dsDNA, one strand shown
# T8 sequence: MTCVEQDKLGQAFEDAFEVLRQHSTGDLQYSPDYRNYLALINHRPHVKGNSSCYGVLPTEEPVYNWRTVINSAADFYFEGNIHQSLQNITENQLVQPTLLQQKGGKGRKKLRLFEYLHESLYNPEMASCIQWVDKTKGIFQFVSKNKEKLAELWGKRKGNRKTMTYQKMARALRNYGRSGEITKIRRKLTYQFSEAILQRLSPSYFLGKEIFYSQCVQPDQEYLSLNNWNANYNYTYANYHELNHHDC
# In short: as §1
# [14] = target: ELF4 (Homo sapiens, UniProt Q99607 1-663); conditions: protein: recombinant; tags: N-terminal GST; dsDNA, one strand shown
# In short: as §1
# [15] = target: T9, ELK4 (Homo sapiens, UniProt P28324-2 1-405); conditions: protein: recombinant; tags: N-terminal GST; dsDNA, one strand shown
# T9 sequence: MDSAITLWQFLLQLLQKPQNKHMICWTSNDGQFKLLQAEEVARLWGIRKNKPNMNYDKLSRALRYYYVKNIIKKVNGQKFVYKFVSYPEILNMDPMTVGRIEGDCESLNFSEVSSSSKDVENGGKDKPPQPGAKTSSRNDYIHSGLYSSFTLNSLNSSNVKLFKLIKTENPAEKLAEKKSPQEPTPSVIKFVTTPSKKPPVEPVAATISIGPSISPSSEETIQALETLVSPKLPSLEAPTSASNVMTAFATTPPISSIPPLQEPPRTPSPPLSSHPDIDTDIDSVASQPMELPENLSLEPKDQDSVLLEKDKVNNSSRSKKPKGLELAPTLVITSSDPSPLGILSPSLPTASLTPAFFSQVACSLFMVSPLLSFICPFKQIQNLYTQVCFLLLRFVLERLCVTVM
# In short: as §1
# [16] = target: T10, ETV2 (Homo sapiens, UniProt O00321 1-342); conditions: protein: recombinant; tags: N-terminal GST; dsDNA, one strand shown
# T10 sequence: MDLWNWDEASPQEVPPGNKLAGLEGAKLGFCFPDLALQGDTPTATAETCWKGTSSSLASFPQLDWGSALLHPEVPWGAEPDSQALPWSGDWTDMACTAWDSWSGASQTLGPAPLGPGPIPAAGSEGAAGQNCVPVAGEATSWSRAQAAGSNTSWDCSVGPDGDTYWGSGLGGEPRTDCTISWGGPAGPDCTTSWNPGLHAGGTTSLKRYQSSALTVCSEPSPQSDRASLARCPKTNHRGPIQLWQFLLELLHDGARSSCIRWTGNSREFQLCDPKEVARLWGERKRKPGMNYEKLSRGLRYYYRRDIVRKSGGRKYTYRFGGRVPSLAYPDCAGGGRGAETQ
# In short: as §1
# [17] = target: T11, ELF3 (Homo sapiens, UniProt P78545 1-371); conditions: protein: recombinant; tags: N-terminal GST; dsDNA, one strand shown
# T11 sequence: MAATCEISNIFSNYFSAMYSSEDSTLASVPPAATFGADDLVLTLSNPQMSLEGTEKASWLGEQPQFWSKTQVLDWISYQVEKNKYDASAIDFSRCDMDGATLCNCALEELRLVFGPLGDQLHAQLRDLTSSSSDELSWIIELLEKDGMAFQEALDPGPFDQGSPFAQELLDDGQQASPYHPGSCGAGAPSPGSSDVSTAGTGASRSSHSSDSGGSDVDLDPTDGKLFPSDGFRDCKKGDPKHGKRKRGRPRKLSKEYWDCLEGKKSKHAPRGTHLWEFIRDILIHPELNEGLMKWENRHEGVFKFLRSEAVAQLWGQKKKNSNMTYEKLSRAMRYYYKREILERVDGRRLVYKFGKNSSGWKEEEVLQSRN
# In short: as §1
# [18] = target: CRX (Homo sapiens, UniProt O43186 1-299); conditions: protein: recombinant; tags: N-terminal GST; dsDNA, one strand shown
# In short: as §1
# [19] = target: ETV1 (Homo sapiens, UniProt P50549 1-477); conditions: protein: recombinant; tags: N-terminal GST; dsDNA, one strand shown
# In short: as §1
# Chain of ELF4 (Q99607 whole entry): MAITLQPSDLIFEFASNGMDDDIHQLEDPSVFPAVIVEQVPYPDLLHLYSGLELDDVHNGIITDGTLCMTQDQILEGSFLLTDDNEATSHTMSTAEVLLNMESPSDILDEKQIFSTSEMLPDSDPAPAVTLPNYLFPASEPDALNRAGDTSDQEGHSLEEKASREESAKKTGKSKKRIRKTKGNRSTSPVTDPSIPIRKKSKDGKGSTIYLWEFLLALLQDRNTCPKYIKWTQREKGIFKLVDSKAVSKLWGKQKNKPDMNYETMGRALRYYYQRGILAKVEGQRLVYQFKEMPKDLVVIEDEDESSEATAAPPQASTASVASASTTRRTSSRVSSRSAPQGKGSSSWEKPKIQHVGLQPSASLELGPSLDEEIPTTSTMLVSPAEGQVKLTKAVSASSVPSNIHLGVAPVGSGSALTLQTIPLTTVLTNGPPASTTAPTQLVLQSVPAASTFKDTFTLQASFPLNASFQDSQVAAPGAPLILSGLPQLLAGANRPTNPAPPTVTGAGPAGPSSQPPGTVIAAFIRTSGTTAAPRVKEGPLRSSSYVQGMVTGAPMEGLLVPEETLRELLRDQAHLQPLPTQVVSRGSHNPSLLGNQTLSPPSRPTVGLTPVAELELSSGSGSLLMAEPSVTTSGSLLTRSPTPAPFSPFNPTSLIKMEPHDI
# Chain of ETV5 (P41161 whole entry): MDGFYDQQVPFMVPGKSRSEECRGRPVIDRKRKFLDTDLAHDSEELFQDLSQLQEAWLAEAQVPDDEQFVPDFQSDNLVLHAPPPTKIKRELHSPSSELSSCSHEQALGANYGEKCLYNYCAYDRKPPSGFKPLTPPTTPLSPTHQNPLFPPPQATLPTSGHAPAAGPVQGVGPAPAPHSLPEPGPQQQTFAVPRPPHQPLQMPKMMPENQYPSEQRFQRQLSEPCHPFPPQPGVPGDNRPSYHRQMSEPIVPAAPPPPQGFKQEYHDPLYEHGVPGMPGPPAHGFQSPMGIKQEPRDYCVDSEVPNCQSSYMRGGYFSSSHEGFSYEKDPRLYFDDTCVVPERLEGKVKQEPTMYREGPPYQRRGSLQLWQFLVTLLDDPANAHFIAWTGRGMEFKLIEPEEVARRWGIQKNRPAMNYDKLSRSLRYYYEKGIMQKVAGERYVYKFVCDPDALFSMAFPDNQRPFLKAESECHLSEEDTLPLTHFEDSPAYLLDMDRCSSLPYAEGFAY
# Chain of HSF1 (Q00613 whole entry): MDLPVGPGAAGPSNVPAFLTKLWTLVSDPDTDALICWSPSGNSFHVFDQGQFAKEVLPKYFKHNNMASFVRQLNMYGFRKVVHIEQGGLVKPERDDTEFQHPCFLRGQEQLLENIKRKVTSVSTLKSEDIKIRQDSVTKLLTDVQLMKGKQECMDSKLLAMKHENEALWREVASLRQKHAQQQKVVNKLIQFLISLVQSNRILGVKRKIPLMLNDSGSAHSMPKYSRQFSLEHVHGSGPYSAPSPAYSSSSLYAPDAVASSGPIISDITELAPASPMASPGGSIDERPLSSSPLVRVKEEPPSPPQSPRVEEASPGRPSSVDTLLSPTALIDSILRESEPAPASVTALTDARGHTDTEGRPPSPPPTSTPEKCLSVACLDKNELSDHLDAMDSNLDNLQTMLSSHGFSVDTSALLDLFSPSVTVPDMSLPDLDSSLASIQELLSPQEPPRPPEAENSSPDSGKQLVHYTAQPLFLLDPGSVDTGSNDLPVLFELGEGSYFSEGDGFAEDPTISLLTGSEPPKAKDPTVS
# Chain of ELF1 (P32519 whole entry): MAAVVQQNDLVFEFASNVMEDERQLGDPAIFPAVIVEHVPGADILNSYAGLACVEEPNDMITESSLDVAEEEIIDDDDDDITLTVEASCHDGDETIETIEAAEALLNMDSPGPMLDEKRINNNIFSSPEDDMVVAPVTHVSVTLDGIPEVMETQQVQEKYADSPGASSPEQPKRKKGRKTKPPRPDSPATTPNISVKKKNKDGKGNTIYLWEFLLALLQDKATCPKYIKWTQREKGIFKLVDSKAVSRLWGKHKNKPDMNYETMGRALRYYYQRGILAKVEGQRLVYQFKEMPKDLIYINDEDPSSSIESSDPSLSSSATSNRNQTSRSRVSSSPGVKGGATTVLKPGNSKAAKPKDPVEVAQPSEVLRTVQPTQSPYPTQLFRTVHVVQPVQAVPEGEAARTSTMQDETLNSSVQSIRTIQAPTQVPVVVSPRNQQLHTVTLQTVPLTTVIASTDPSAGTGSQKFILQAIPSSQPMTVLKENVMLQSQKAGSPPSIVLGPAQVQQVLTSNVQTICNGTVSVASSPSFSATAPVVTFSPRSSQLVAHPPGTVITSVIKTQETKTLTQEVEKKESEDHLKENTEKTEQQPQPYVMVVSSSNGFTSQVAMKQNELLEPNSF
# Chain of SPIB (Q01892 whole entry): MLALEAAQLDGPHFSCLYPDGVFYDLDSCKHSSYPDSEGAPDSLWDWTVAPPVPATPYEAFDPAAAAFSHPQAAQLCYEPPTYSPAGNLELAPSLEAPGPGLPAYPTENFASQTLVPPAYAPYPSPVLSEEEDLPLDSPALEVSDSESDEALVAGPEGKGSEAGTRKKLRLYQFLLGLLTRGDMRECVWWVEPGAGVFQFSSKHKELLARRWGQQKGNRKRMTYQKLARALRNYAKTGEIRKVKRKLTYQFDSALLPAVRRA
# Chain of CRX (O43186 whole entry): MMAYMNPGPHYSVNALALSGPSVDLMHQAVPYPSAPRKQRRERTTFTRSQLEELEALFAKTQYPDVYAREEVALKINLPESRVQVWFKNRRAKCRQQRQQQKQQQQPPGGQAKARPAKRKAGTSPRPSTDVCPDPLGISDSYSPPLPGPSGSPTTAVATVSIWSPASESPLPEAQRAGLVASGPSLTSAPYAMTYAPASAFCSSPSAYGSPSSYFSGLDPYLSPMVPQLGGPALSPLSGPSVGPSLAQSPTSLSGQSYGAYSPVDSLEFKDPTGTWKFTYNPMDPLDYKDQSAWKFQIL
# Chain of ETV1 (P50549 whole entry): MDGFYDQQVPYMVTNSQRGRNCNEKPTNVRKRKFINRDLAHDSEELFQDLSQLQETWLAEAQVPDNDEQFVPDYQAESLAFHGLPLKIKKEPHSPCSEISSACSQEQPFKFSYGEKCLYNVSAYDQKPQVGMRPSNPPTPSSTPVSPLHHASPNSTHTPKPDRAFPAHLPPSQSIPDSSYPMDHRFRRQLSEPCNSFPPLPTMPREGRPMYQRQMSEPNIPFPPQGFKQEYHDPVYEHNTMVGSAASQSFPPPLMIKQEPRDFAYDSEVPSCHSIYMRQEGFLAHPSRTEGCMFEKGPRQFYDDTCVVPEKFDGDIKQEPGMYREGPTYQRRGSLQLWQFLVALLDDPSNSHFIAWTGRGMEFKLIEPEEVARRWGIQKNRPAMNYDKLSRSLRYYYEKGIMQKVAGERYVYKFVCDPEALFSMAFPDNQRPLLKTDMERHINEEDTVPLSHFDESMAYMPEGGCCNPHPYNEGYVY
sequence,measurement,setting,value
CTTGTA,binding signal,[1],"1.5 fold enrichment (6-mer frequency, TF over GST control)"
same,binding signal,[2],"1.36 fold enrichment (6-mer frequency, TF over GST control)"
same,binding signal,[3],"1.37 fold enrichment (6-mer frequency, TF over GST control)"
same,binding signal,[4],"1.33 fold enrichment (6-mer frequency, TF over GST control)"
same,binding signal,[5],"1.41 fold enrichment (6-mer frequency, TF over GST control)"
same,binding signal,[6],"1.42 fold enrichment (6-mer frequency, TF over GST control)"
same,binding signal,[7],"1.39 fold enrichment (6-mer frequency, TF over GST control)"
same,binding signal,[8],"1.44 fold enrichment (6-mer frequency, TF over GST control)"
same,binding signal,[9],"1.25 fold enrichment (6-mer frequency, TF over GST control)"
same,binding signal,[10],"1.32 fold enrichment (6-mer frequency, TF over GST control)"
same,binding signal,[11],"1.33 fold enrichment (6-mer frequency, TF over GST control)"
same,binding signal,[12],"1.34 fold enrichment (6-mer frequency, TF over GST control)"
same,binding signal,[13],"1.22 fold enrichment (6-mer frequency, TF over GST control)"
same,binding signal,[14],"1.37 fold enrichment (6-mer frequency, TF over GST control)"
same,binding signal,[15],"1.64 fold enrichment (6-mer frequency, TF over GST control)"
same,binding signal,[16],"1.41 fold enrichment (6-mer frequency, TF over GST control)"
same,binding signal,[17],"1.27 fold enrichment (6-mer frequency, TF over GST control)"
same,binding signal,[18],"1.27 fold enrichment (6-mer frequency, TF over GST control)"
same,binding signal,[19],"1.41 fold enrichment (6-mer frequency, TF over GST control)"
